Hits are enriched below; roughly 4% of the tested compounds scored in any of these assays.
TROY signal inh = blocks TROY-dependent signaling in reporter cells. Q293 LMP1-TROYcd NF-kB luciferase reporter, 4 h. AID 1347056. actives 0.98% (n = 360,000). inhibition, % at 10 µM;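 active = compounds whose plate-normalised and pattern-corrected inhibition of the luciferase reporter signal at the single screening dose is 50% or more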
Peg3 prom inh-1 = inhibitors of Peg3 promoter | HeLa PEG-Prom luciferase reporter, luminescence, overnight | inhibition, % at 20 µM | actives 1.7% (n = 360,000) | AID 588405;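 active = inhibition of at least 50% at 20 µM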
HIF-2a inh = blocks HIF-2a reporter activity | 786-0 RCC cells HIF-2a reporter, luciferase luminescence, overnight | inhibition, % at 18.8 µM | actives 0.72% (n = 360,000);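 active = inhibition of the luminescence signal of 40% or more relative to plate controls, in a single-dose primary screen at 18.75 µM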
KKLEB tox = counter-screen for CF NF-kB inhibitors: cytotoxicity. actives 0.36% (n = 360,000). KKLEB CF airway cells viability, ATPlite luminescence, overnight; active compounds read low; cells stimulated with P. aeruginosa culture filtrate. activity change (cytotoxicity), % at 5 µM;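 active = corrected activity change at or below -50% at 5 µM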
TWEAK-Fn14 inh = blocks TWEAK-Fn14 interaction in a reporter cell assay; inhibition, % at 10 µM; actives 2% (n = 360,000); TWEAK-stimulated Fn14 reporter cells, luciferase luminescence, 8 h; in the data active = inhibition above about 50%
CF NFkB inh = blocks PAF-induced NF-kB reporter in cystic fibrosis cells. AID 588850. inhibition, % at 5 µM. actives 0.86% (n = 360,000). KKLEB NF-kB-GFP reporter, GFP fluorescence overnight;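 active = at least 50% inhibition at 5 µM, scaled per plate between neutral and stimulator controls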;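 also: PAF is a Pseudomonas aeruginosa culture filtrate used as stimulus; plate controls were PAF-stimulated DMSO wells for no effect and unstimulated DMSO wells for full effect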
Peg3 prom inh-2 = Peg3 promoter inhibition confirmation; inhibition, % at 20 µM; shares compounds with Peg3 prom inh-1; actives 84% (n = 1,300); AID 602417; HeLa PEG-Prom luciferase reporter, luminescence, overnight;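 active = at 20 µM dose, 40% or more inhibition averaged across four replicates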
CF NFkB conf = CF NF-kB inhibition confirmation, single concentration; KKLEB CF airway cells, PAF-induced NF-kB-GFP fluorescence, overnight; inhibition, % at 5 µM; AID 602472; shares compounds with CF NFkB inh; actives 64% (n = 1,300); in the data active = inhibition above about 40%;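 also: stimulus PAF is a Pseudomonas aeruginosa filtrate and not platelet activating factor; plate controls were DMSO wells with stimulus for no effect and unstimulated DMSO wells for full effect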
Mdm2-MdmX confirm = confirmation of inhibitors of human Mdm2/MdmX interaction, set 2. shares compounds with HIF-2a inh. SaOS-2 split-luciferase Mdm2/MdmX complementation, luminescence. inhibition, % at 8 µM. actives 99% (n = 740);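 active = mean inhibition of the luminescence signal across two replicates at or above 26 percent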
HIF-2a inh conf = confirmation of HIF-2a inhibitors | inhibition, % at 18.8 µM | 786-0 RCC cells, HIF-2a luciferase reporter luminescence, overnight | actives 56% (n = 1,800) | shares compounds with HIF-2a inh;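 active = mean inhibition across four replicates of at least 40 percent at the single tested concentration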
HIF-1a counter = inhibits HIF-1a reporter, a counter-screen for HIF-2a inhibitors. actives 72% (n = 1,800). inhibition, % at 18.8 µM. MiaPaCa-2 HIF-1a luciferase reporter, desferoxamine, overnight. shares compounds with HIF-2a inh. AID 651589;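 active = mean inhibition of the reporter signal across four replicates at the single tested dose of 50% or more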
An asterisk follows results filed as active; / = no result given.

SMILES	TROY signal inh	Peg3 prom inh-1	HIF-2a inh	KKLEB tox	TWEAK-Fn14 inh	CF NFkB inh	Peg3 prom inh-2	HIF-2a inh conf	HIF-1a counter	others
Cc1cc(C(=O)Nc2cccc(C(=O)O)c2)oc1C	-62.8	81.6*	81.0*	-2.9	21.8	5.6	51.7*	77.9*	-14.9
CC(C)n1cnc2cc(NCc3ccccc3O)ccc21	27.5	-55.4	-89.6	-12.7	5.7	6.0	/	/	/
CCSc1nsc(NC(=O)Nc2ccccc2F)n1	10.6	-217.1	-343.4	-19.5	-2.4	-7.6	/	/	/
CCCN(CC(=O)Nc1ccccc1C)C(=O)CCl	-3.0	63.7*	39.3	-12.0	48.6	11.8	46.0*	/	/	Mdm2-MdmX confirm=95.5*
CCOc1ccc(-n2c(SCC(=O)N3CCc4ccccc43)nnc2-c2c[nH]c3ccccc23)cc1	-44.1	-18.6	-13.1	-1.9	-41.5	-4.6	/	/	/
CN1C2=NCCN2C(=O)c2cc(Cl)ccc21	-1.6	3.8	11.2	4.1	10.7	-4.4	/	/	/
O=S(=O)(Nc1cccc2ncccc12)c1cccs1	65.1*	103.1*	65.5*	8.3	106.5*	45.7	96.7*	/	/	Mdm2-MdmX confirm=103.2*
CCOC(=O)c1c(NC(C)=O)sc2c(OCC(O)CN(CC)CC)c(Br)ccc12 (configuration not stated)	-0.9	85.6*	77.9*	-13.0	-42.6	-28.7	97.8*	4.0	105.6*
COc1ccc(-c2nc(-c3ccccn3)no2)cc1	83.2*	89.0*	88.2*	-80.1*	102.0*	-35.8	85.6*	94.9*	98.5*	Mdm2-MdmX confirm=96.2*
O=C1NC[C@H](CCCCN2CCN(CC3CCCCC3)C(=O)C2=O)N(Cc2ccccc2)C1=O	4.8	/	-0.8	/	-1.8	/	/	/	/
Cc1ccc(C(=O)Nc2ncc([N+](=O)[O-])s2)cc1	79.9*	75.8*	53.3*	-6.1	99.9*	31.3	56.4*	79.6*	92.6*
COc1ccc(S(=O)(=O)c2ccccc2)cc1NC(=O)c1c(F)cccc1F	-3.8	0.8	-2.8	-4.3	6.6	-23.9	/	/	/
CCOC(=O)c1cc(C#N)c(SCC(=O)c2cc(C#N)c(SC)nc2C)nc1C	21.9	16.9	-19.4	-29.6	28.0	32.3	/	/	/
Cc1nn(C(C)(C)C)c(C)c1/C=N/OC(=O)Nc1ccc(Cl)c(Cl)c1	87.0*	106.2*	94.4*	-7.8	104.7*	8.0	97.3*	97.8*	99.8*
NC(=O)c1cccc2ccccc12	18.2	19.7	14.6	-2.6	-7.3	-7.2	/	/	/
Cc1ccc(/C=N/Nc2ccc(C(=O)O)cc2)s1	-9.3	68.7*	65.4*	-4.1	11.4	-10.0	62.3*	81.8*	76.3*
CC1CCN(c2ccc(-c3cccc(NC(=O)C(F)(F)F)c3)nn2)CC1	83.0*	85.9*	88.1*	-65.6*	100.9*	21.6	87.2*	93.5*	92.7*
CCOC(=O)C1=C(COC(=O)CNC(=O)c2ccc(C(C)(C)C)cc2)NC(=O)NC1C (configuration not stated)	-10.7	-21.0	-25.8	9.9	-1.2	-5.9	/	/	/
CCc1ccc(C(=O)c2cncc(Br)c2)cc1	-9.8	-203.7	-179.1	-12.4	14.2	43.2	/	/	/
CC(C)c1ccc(/C=N/Nc2ccc(C(=O)O)cc2)cc1	56.9*	84.6*	80.7*	0.7	92.0*	15.2	66.9*	78.6*	39.8
COc1cccc(NC(=O)c2cc(-c3ccco3)nc3ccccc23)c1	2.1	15.9	7.4	4.2	3.0	-17.1	/	/	/
Cc1sc2nc(CSc3n[nH]c(N)n3)[nH]c(=O)c2c1C	12.7	18.6	-2.5	-0.5	12.0	9.6	/	/	/
COc1ccc(Nc2oc(COc3ccccc3OC)nc2C#N)cc1	0.7	77.0*	59.5*	4.8	55.0*	-4.0	51.4*	61.6*	56.6*
COc1ncccc1-c1ccc2nncn2c1	-1.4	19.1	5.4	-16.1	1.6	-13.1	/	/	/
CC(C)(C)C(=O)Nc1cc2nn(-c3ccccc3)nc2cc1Cl	90.7*	62.4*	75.0*	-93.9*	108.2*	3.3	85.9*	91.0*	94.6*
SMILES	TROY signal inh	Peg3 prom inh-1	HIF-2a inh	KKLEB tox	TWEAK-Fn14 inh	CF NFkB inh	Peg3 prom inh-2	HIF-2a inh conf	HIF-1a counter	others
Cc1cc(C)c2sc(NNC(=O)c3ccc(S(=O)(=O)N4CCc5ccccc5C4)cc3)nc2c1	14.8	59.4*	3.8	-12.2	15.9	12.4	75.7*	/	/	Mdm2-MdmX confirm=86.7*
O=C(/C=C/c1ccco1)Nc1ccccn1	-44.0	-104.8	-109.2	-16.2	50.0	29.1	/	/	/
Cc1cccc(-n2ncc3c(N(C)C4CCCCC4)ncnc32)c1	87.6*	75.2*	65.5*	-54.3*	101.9*	9.1	81.9*	81.3*	100.8*
CN(CCc1cnn(C)c1)C(=O)CCc1nnc(CCCc2ccccc2)o1	-37.9	-92.7	-78.2	1.3	-20.5	-13.3	/	/	/
Cc1cc(C)c2cc(CN(CCN(C)C)C(=O)Nc3ccccc3Cl)c(=O)[nH]c2c1	17.1	28.6	7.7	-15.6	8.1	-6.9	/	/	/
O=S(=O)(Nc1cccc2cccnc12)c1ccccc1	28.6	102.6*	57.8*	-4.0	100.9*	77.5*	99.5*	62.0*	-89.6	CF NFkB conf=109.4*;Mdm2-MdmX confirm=102.2*
Cc1nnc(SCc2nnc(-c3cccs3)o2)n1Cc1ccccc1	11.6	4.0	11.8	1.3	7.0	-2.0	/	/	/
CN1CC(=O)N(CC(=O)NCCc2ccc(F)cc2)c2ccccc2C1=O	14.8	1.7	7.4	-0.7	-5.9	-5.4	/	/	/
COC(=O)C1C=CC(OC2OC(COC(C)=O)C(OC(C)=O)C(OC(C)=O)C2OC(C)=O)n2c(=O)n(-c3ccccc3)c(=O)n21 (configuration not stated)	-7.5	106.6*	85.4*	-7.4	54.9*	80.4*	100.8*	93.3*	106.3*	CF NFkB conf=63.5*
CS(=O)(=O)c1ccc(-c2cn3cc(C(=O)O)ccc3n2)cc1	-16.1	65.2*	47.7*	-6.8	14.7	-12.9	44.3*	45.8*	-20.2
O=C(OCC(=O)N1CCN(c2ccccc2)CC1)C1=COCCO1	1.6	-18.9	-30.5	2.5	-5.9	5.1	/	/	/

High-throughput results (PubChem BioAssay)
